# In the library only some 6.5% were active in any assay of this set; here they are far more common.
# FMDV inh: blocks foot and mouth disease virus; 410,000 compounds, 1.2% hits; AID 1159524; FMDV antiviral cell-based qHTS; Potency, µM (titrated, usually from 57.9 µM), actives largely listed as inhibitors; calls by dose curve; tested in HEK293T cells; also: read-out not given here; nearly all actives have a fitted effect of over 45% in size
# HCMV antiviral: blocks human cytomegalovirus replication; HFF cells, HCMV-luciferase reporter, 72 h; active compounds read low; AID 1259415; 410,000 compounds, 4.5% hits; activity change, negative = inhibition, % at 57.5 µM; in the data active = activity change below about -60%; inconclusive = no clear call, values can overlap the other calls; inactive = above about -39%
#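 Inhibition of viral replication was scored as loss of reporter luminescence in HFFs infected with HCMV-luciferase (MOI 1 PFU/cell) for 72 h; compounds tested at 2 doses, normalized to buffer and Salinomycin controls.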
# Marburg entry inh: Marburg virus entry inhibition | Marburg virus pseudotyped entry inhibition, cell reporter | Potency, µM (series often up to 37.8 µM), hits mostly inhibitors | 300,000 compounds, 1.8% hits; calls by dose curve; tested in HEK293 cells
# VACV Venus inh: inhibitors of vaccinia virus (Venus reporter); Potency, µM (doses to about 36.5 µM), most hits filed as inhibitors; 330,000 compounds, 0.46% hits; Vaccinia virus Venus reporter expression, fluorescence; calls by dose curve; tested in A549 cells; also: nearly all actives have a fitted effect of over 30% in size
# Vaccinia mCherry: vaccinia inhibition (mCherry reporter); Vaccinia virus mCherry reporter infection, fluorescence; Potency, µM (titrated, usually from 36.5 µM), usual class: inhibitors; 310,000 compounds, 0.63% hits; calls by dose curve; tested in A549 cells; also: nearly all actives have a fitted effect of over 35% in size
# LASV entry inh: blocks Lassa virus binding to or entry into cells. Lassa virus pseudotype entry inhibition, cell reporter. Potency, µM (top dose mostly 37.9 µM), hits mostly inhibitors. 300,000 compounds, 1.2% hits. AID 540256; calls by dose curve; tested in HEK293 cells; also: nearly all actives have a fitted effect of over 50% in size
# Hits are given with their value; - = inactive; ? = inconclusive; . = not tested or not shown; + = active, no number; [ ] = remark or other dose.
SMILES,FMDV inh,HCMV antiviral,Marburg entry inh,VACV Venus inh,Vaccinia mCherry,LASV entry inh
O=C(Nc1cccc2ccccc12)c1csc([C@@H]2O[C@H](CO)[C@@H](O)[C@H]2O)n1,-,-,.,-,-,.
CC(OC(=O)CCc1cc(C(C)(C)C)c(O)c(C(C)(C)C)c1)C(=O)NC1CC1 (stereo unspecified),-,-,?,-,13µM,?
CC(=O)c1cccc(-c2cnc3ccc(-c4cccc(Oc5ccccc5)c4)nn23)c1,.,-,.,.,.,.
C=CCN1C(=O)c2ccc(C(=O)N3CCN(S(=O)(=O)c4cccc(Cl)c4)CC3)cc2C1=O,-,-76,-,-,-,-
COc1ccc(-c2ccnc3c(Br)c(C)nn23)cc1,-,?,.,.,.,.
N#C/C(=C\c1ccncc1)C(=O)Nc1ccc(C(=O)O)cc1,-,-99,.,.,.,.
O=C1NC(c2cc3ccccc3nc2Cl)Nc2ccccc21 (stereo unspecified),?,-,-,-,-,?
CC(=O)N1CCc2cc(NC(=O)C3(C)CCN3Cc3ccccc3Cl)ccc21 (stereo unspecified),-,-78,.,-,?,.
c1ccc2nc(-c3nc4ccccc4o3)ccc2c1,-,-,?,.,.,2.3µM
Cc1c(Br)cccc1NC(=O)C1(C)CCN1Cc1ccc(OC(C)C)cc1 (stereo unspecified),-,?,.,-,?,.
CCN(CC)CCn1c(=N)n(CCOc2ccccc2Cl)c2ccccc21,?,-99,?,?,?,?
COc1ccc(-c2nc3ccccc3[nH]2)cc1,.,-,7.3µM,-,-,?
CCN1C=CC(=C2C(=O)c3ccccc3C2=O)C=C1,4.5µM,-89,1.8µM,.,.,0.65µM
COc1ccccc1/C=C/C(C)=O,?,?,?,-,-,?
CCN=C1NN=C(c2cc(C)n(Cc3ccco3)c2C)CS1,0.079µM,-84,?,-,-,?
O=C(CCN1C(=O)/C(=C\c2cccs2)SC1=S)Nc1ccccn1,-,-,-,-,-,-
CCc1ccc(NS(=O)(=O)c2c(C)nc3sc(CC)nn3c2=O)cc1,?,-,?,-,?,-
CCOc1ccc(N(C(=O)/C=C/C(=O)Nc2cc(C)on2)C(C(=O)NC2CCCC2)c2ccccc2C)cc1 (stereo unspecified),?,-93.2,.,.,.,.
CCOC(=O)c1c(S(=O)(=O)N2CCC(C(=O)Nc3ncccc3C)CC2)c(C)n(C)c1C,-,-,.,-,-,-
CCOC(=O)c1c(C)[nH]c(CCC(=O)NCCCN2CCN(c3cc(Cl)ccc3C)CC2)c1C,?,-97,.,?,?,?
COc1ccc(-c2csc(C)n2)cc1,-,-,-,-,-,-
O=[N+]([O-])/C=C/c1ccc2c(c1)OCO2,.,.,?,.,.,3.3µM
CCCCC(=O)/C=C/n1c2c(oc1=S)CCCC2,.,.,18µM,.,.,.
CCSc1ncc(Cl)c(C(=O)Nc2sc3c(c2C(=O)OC)CCCC3)n1,.,.,.,-,-,.
O=C(C1CCCN1S(=O)(=O)c1cccc2nsnc12)N1CCN(c2ccc(F)cc2)CC1 (stereo unspecified),-,-65.9,.,.,.,.
SMILES,FMDV inh,HCMV antiviral,Marburg entry inh,VACV Venus inh,Vaccinia mCherry,LASV entry inh
CN1C[C@H](CNC(=O)OCc2ccccc2)C[C@@H]2c3cccc4c3c(cn4C)C[C@H]21,-,-,5.62µM,-,-,23.1µM
O=C(c1ccc(Cl)cc1)N1CCC(c2nc3ccccc3o2)CC1,-,-,-,-,-,-
COc1c(-c2coc3cc4c(cc3c2=O)CC(O)C(C)(C)O4)ccc2c1C=CC(C)(C)O2 (stereo unspecified),2.2µM,.,.,11µM,11µM,.
COc1ccc(OC)c([C@@H](O)[C@H](C)N)c1,-,.,.,-,-,.
COc1ccc(N(CC(=O)NCc2ccccc2Cl)S(=O)(=O)c2c(C)noc2C)cc1,?,-,.,.,.,.
O=C(NCc1ccc(F)cc1F)Nc1cnccc1C(F)(F)F,-,-67.9,.,.,.,.
CC1(C(=O)Nc2ccccc2)Cc2c(-c3ccc4c(c3)OCO4)ccnc2O1 (stereo unspecified),-,-,.,-,-,.
COc1ccc(N2CCN(C(=S)Nc3ccccc3)CC2)cc1,-,-,?,-,-,?
COc1ccc(OC)c(NC(=O)c2cc(-c3ccc(C)cc3O)n[nH]2)c1,-,-,-,.,.,-
Cc1ccc(-n2nc3c(=O)n(CCCC(=O)NCc4ccccc4C)nc(C)c3c2C)cc1,-,-,.,-,?,-
COc1ccc(CN2CC[C@H]3C=CC[C@@H](C(=O)Nc4nccs4)[C@H]3C2=O)cc1OC,.,.,.,-,-,.
Cc1ccc(S(=O)(=O)N2CCOCC2)cc1C(=O)OCC(=O)c1c(N)n(C)c(=O)n(C)c1=O,-,-,.,.,.,.
CC(CC(c1ccccc1)N1CCc2ccccc2C1)=NO (stereo unspecified),-,-,.,-,-,.
COc1ccc(NC(=O)N(C)[C@H]2C[C@H]3c4[nH]c5ccc(-c6ccc(OC)cc6)cc5c4CCN3C(=O)[C@H]2[C@H](C)O)cc1,-,-68,.,?,-,.
COc1ccc(NCc2ccc3c(c2)OCO3)cc1Cl,.,?,-,-,11µM,-
CN(C)C(=O)[C@@H]1C[C@@H](Sc2nc3ccccc3[nH]2)CN1Cc1ccnc2ccccc12,-,.,.,-,-,.
S=C(NCc1ccco1)Nc1ccc(Cl)cc1,-,-,-,-,-,-
O=C(CC(=O)c1cc(Cl)ccc1O)c1ccccc1,.,-,?,?,?,13µM
COc1cccc(/C=C/C(=O)NNC(=O)c2ccccc2)c1OC,-,-,?,-,-,-
O=C(c1ccc(F)c(F)c1)N1CCOc2ccc(CN3CCN(Cc4ccccn4)CC3)cc2C1,-,.,.,-,-,.
Cc1nc2ccccc2n1CC(O)COCC1CC=CCC1 (stereo unspecified),?,-81,-,?,.,-
COc1ccc(OC)c(N/C=C/C(=O)c2ccccc2)c1,6.3µM,-78,1µM,-,-,?
COc1cc(CN2CCCC(n3cc(C(=O)N4CCCCC4)nn3)C2)cc2c1OCO2 (stereo unspecified),-,.,.,-,-,.
